ERK AVP block: vasopressin-driven ERK pathway inhibition. 0.99% of 72,000 active. Potency, µM (doses to about 57.5 µM), for the others: at the highest dose activity, negative = inhibition, most hits filed as inhibitors. AID 995. HEK293-V1b, vasopressin-stimulated pERK AlphaScreen; further: potency means the concentration at half of the fitted maximal effect; on the % scale 0 is the no-effect control and ±100 the full control effect; nearly all actives have a fitted effect of over 55% in size
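HEK293 cells stably expressing V1b receptor, preincubated 30 min at 37 °C with compound, then stimulated 5 min with 25 nM vasopressin. Phospho-ERK by AlphaScreen SureFire after 5 h RT; normalized to DMSO and vasopressin; AC50 by Hill fit.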
15-hLO inh: blocks human 15-lipoxygenase activity; purified 15hLO-1, xylenol orange hydroperoxide absorbance; 1.4% of 74,000 active; P16050; Potency, µM (doses to about 57.1 µM), for the others: at the highest dose activity change, negative = inhibition, hits mostly inhibitors; further: potency means the concentration at half of the fitted maximal effect; on the % scale 0 is the no-effect control and ±100 the full control effect; nearly all actives have a fitted effect of over 55% in size
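Compounds were preincubated 15 min at room temperature with 40 nM purified human enzyme (25 mM Hepes pH 7.5, 0.01% Triton X-100); 50 uM arachidonic acid reacted 6 min. Fe-xylenol orange detection, 30 min, absorbance ratio 573/405 nm.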
TsaE inh: displaces an ADP probe from E. coli YjeE (TsaE) | P0AF67 | purified YjeE enzyme, qHTS inhibition assay | Potency, µM | 0.05% of 71,000 active
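Purified YjeE (10 uM) with BODIPY Texas Red-labeled ADP probe (2 uM); compounds pin-transferred, 15 min at room temperature. Binding inhibition read as decreased fluorescence polarization; ADP titration as control.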
Tau filament bind: binders of human tau filaments | P10636 | recombinant tau filaments, thioflavin S fluorescence, 15 h; filaments grown with octadecylsulfate alongside compound | Potency, µM (doses to about 57.1 µM), without a hit: top-dose activity change, negative = inhibition | 2% of 71,000 active | AID 596;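 further: potency means the concentration at half of the fitted maximal effect; on the % scale 0 is the no-effect control and ±100 the full control effect; actives lower thioflavin S fluorescence by blocking filaments or displacing dye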
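Assay mix: 1 uM His-tagged tau, 30 uM sodium octadecylsulfate, thioflavine S dye in HEPES/NaCl/DTT buffer. Compound is added prior to the inducer. Fluorescence after 15 h at 37 C.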
Hsp90 Hop PPI: changes Hsp90-Hop TPR2A binding signal, up or down; AlphaScreen TPR2A-His6 binding biotin-Hsp90 C-terminal peptide; Potency, µM (doses to about 57 µM), for inactives: at the top dose activity change, negative = inhibition; 0.44% of 71,000 active; AID 595; active means well fitted curve in either direction with a large enough effect; inconclusive means small, poorly fitted or top-dose-only effect, or another doubt; further: potency means the concentration at half of the fitted maximal effect; on the % scale 0 is the no-effect control and ±100 the full control effect
Pol III holo inh: blocks replication by bacterial DNA polymerase III holoenzyme; reconstituted DNA polymerase III holoenzyme replication, biochemical; Potency, µM (top dose mostly 57.1 µM), for inactives: at the highest dose activity change, negative = inhibition; 0.25% of 71,000 active; AID 603; further: potency means the concentration at half of the fitted maximal effect; on the % scale 0 is the no-effect control and ±100 the full control effect
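Reconstituted *E. coli* holoenzyme (0.35 nM Pol III, 1 nM beta, 154 nM SSB, 2 nM primase) was preincubated with compound for 15 min at RT. Synthesis on 1.4 nM ssM13Gori ran 35 min, then was stopped with PicoGreen/EDTA and read as dsDNA fluorescence.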
* marks the source's active call; other numbers are inactive results. Shown are actives, neighbours in structure and some others; about 4.2% of the full set was active somewhere. Unless noted, the call rests on the fitted dose curve; in most records, active means well fitted curve in the direction sought with a large enough effect; inconclusive means small, poorly fitted or top-dose-only effect, or another doubt; inactive means no such curve, though single readings can be large; an effect the other way counts as inactive or inconclusive.

Results for O=C(Nc1ccc(-n2nncc2-c2ccco2)cc1)c1cc2ccccc2oc1=O ?
ERK AVP block: -15%; 15-hLO inh: -10%; TsaE inh: inactive; Tau filament bind: -21%; Hsp90 Hop PPI: 1%; Pol III holo inh: 13µM*

What do the screens show for `CCOC(=O)c1c(C2COc3ccccc3O2)csc1N` (stereo not drawn)?
ERK AVP block: 32µM*; 15-hLO inh: inconclusive; TsaE inh: inactive; Tau filament bind: -26%; Hsp90 Hop PPI: -2%; Pol III holo inh: -4%

Results for CCOc1ccc(-c2nc(C#N)c(N3CCCCCC3)o2)cc1 ?
ERK AVP block: 20µM*; 15-hLO inh: -27%; TsaE inh: inactive; Tau filament bind: 57%; Hsp90 Hop PPI: inconclusive; Pol III holo inh: 4%

What do the screens show for `O=c1[nH]n(-c2cccc3cccnc23)c(=O)c2ccccc12`?
ERK AVP block: 15%; 15-hLO inh: 0%; TsaE inh: inactive; Tau filament bind: 6%; Hsp90 Hop PPI: -4%; Pol III holo inh: -4%

How did CNc1ncnc2ccc(-c3ccccc3OC)cc12 do in these assays?
ERK AVP block: 32%; 15-hLO inh: -13%; TsaE inh: inactive; Tau filament bind: -15%; Hsp90 Hop PPI: -3%; Pol III holo inh: -5%

How did Nc1c(NCCCN2CCOCC2)c2ccccc2oc1=O do in these assays?
ERK AVP block: 6%; 15-hLO inh: inconclusive; TsaE inh: inactive; Tau filament bind: -3%; Hsp90 Hop PPI: 0%; Pol III holo inh: -6%

Results for O=C(N1CCCCCC1)N1CCN(S(=O)(=O)N2CCOCC2)CC1 ?
ERK AVP block: -3%; 15-hLO inh: 3%; TsaE inh: inactive; Tau filament bind: -5%; Hsp90 Hop PPI: -1%; Pol III holo inh: 1%

How did Cc1ccc(CSc2nc3c(c(=O)[nH]2)C(c2ccncc2)C2=C(CCCC2=O)N3)cc1 (stereo not drawn) do in these assays?
ERK AVP block: -28%; 15-hLO inh: 8%; TsaE inh: inactive; Tau filament bind: 24%; Hsp90 Hop PPI: -6%; Pol III holo inh: 3%

What do the screens show for `O=S(=O)(NCC1CCCO1)c1cccc2nsnc12` (stereo not drawn)?
ERK AVP block: 5%; 15-hLO inh: 1%; TsaE inh: inactive; Tau filament bind: 10%; Hsp90 Hop PPI: 0%; Pol III holo inh: -5%

Results for Cc1nn(-c2ccccc2)c2[nH]c(=O)c(CNc3ccc(N4CCOCC4)cc3)cc12 ?
ERK AVP block: -18%; 15-hLO inh: 13µM*; TsaE inh: inactive; Tau filament bind: 20µM*; Hsp90 Hop PPI: inconclusive; Pol III holo inh: -4%

Results for Cc1ccc2c(c1)[C@H]1OCC[C@H]1[C@@H](c1ccncc1)N2 ?
ERK AVP block: -2%; 15-hLO inh: 7%; TsaE inh: inactive; Tau filament bind: -10%; Hsp90 Hop PPI: -4%; Pol III holo inh: 0%

What do the screens show for `Nc1cccc(C(=O)Nc2ccccc2Cl)c1`?
ERK AVP block: -14%; 15-hLO inh: 6%; TsaE inh: inactive; Tau filament bind: -12%; Hsp90 Hop PPI: -3%; Pol III holo inh: 0%

How did N#C[C@@H](Cc1ccc(O)c(O)c1)C(=O)N1CCc2ccccc21 do in these assays?
ERK AVP block: inconclusive; 15-hLO inh: 0.63µM*; TsaE inh: inactive; Tau filament bind: -5%; Hsp90 Hop PPI: 6.3µM*; Pol III holo inh: -13%

How did Oc1ccccc1C(=S)N1CCCCC1 do in these assays?
ERK AVP block: -2%; 15-hLO inh: -24%; TsaE inh: inactive; Tau filament bind: -4%; Hsp90 Hop PPI: -4%; Pol III holo inh: -9%

Results for COc1ccc(CCNC(=O)CC2Nc3ccccc3NC2=O)cc1 (stereo not drawn) ?
ERK AVP block: inconclusive; 15-hLO inh: -1%; TsaE inh: inactive; Tau filament bind: 13µM*; Hsp90 Hop PPI: -9%; Pol III holo inh: -6%

How did COC(=O)[C@H](N)Cc1ccc(Cl)cc1 do in these assays?
ERK AVP block: 6%; 15-hLO inh: 8%; TsaE inh: inactive; Tau filament bind: -7%; Hsp90 Hop PPI: -15%; Pol III holo inh: -6%

Screening data (PubChem)
